# Measurements reported in PubChem BioAssay AID1159580 (chemical genetic matrix, 2015).
# In all, about 5,500 compounds went through this assay and about 2,000 (36%) were called active. About 18% were inconclusive and are not listed. The list shows a part of the results. A number with no mark means an inactive call. Rule as the data show it: active = normalized growth mostly below about 0.91 (no sharp cut-off); inconclusive = no clear call, values can overlap the other calls; inactive = mostly above about 0.92.
# Experiment: chemical genetic growth profiling, strain panel (AID 1159580);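 also: tested at 20 µM; growth read once vehicle control cultures reached saturation at 30 °C; 1 = growth at the plate median or of vehicle wells; lower values mean less growth of the strain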
# Details: S. cerevisiae deletion strains, growth OD
smiles,measurement,setting,value
O=C(Nc1ccc(OC(F)(F)F)cc1)N1CCN(c2nc(-c3ccccc3)ns2)CC1,normalized growth,"locus YAR019C, strain CDC15, hits give low values",1
same,normalized growth,"locus YBL105C, strain PKC1, hits give low values",1
same,normalized growth,"locus YBR135W, strain CKS1, hits give low values",0.992
same,normalized growth,"locus YBR136W, strain MEC1, hits give low values",0.992
same,normalized growth,"locus YBR160W, strain CDC28, hits give low values",0.991
same,normalized growth,"locus YDL017W, strain CDC7, hits give low values",0.992
same,normalized growth,"locus YDL028C, strain MPS1, hits give low values",1.01
same,normalized growth,"locus YDL101C, strain DUN1, hits give low values",0.97
same,normalized growth,"locus YDL108W, strain KIN28, hits give low values",0.998
same,normalized growth,"locus YDL132W, strain cdc53, hits give low values",1
same,normalized growth,"locus YDL214C, strain PRR2, hits give low values",0.802
same,normalized growth,"locus YDR052C, strain DBF4, hits give low values",0.992
same,normalized growth,"locus YDR054C, strain cdc34, hits give low values",1
same,normalized growth,"locus YDR226W, strain ADK1, hits give low values",0.995
same,normalized growth,"locus YDR477W, strain SNF1, hits give low values",0.957
same,normalized growth,"locus YER123W, strain YCK3, hits give low values",0.861
same,normalized growth,"locus YER133W, strain GLC7, hits give low values",0.97
same,normalized growth,"locus YFL009W, strain cdc4, hits give low values",0.991
same,normalized growth,"locus YFL029C, strain CAK1, hits give low values",0.989
same,normalized growth,"locus YFR003C, strain YPI1, hits give low values",0.98
same,normalized growth,"locus YFR019W, strain FAB1, hits give low values",0.924
same,normalized growth,"locus YFR028C, strain CDC14, hits give low values",0.997
same,normalized growth,"locus YGR040W, strain KSS1, hits give low values",0.933
same,normalized growth,"locus YGR052W, strain FMP48, hits give low values",0.906
same,normalized growth,"locus YGR092W, strain DBF2, hits give low values",0.898
same,normalized growth,"locus YHR030C, strain SLT2, hits give low values",0.893
same,normalized growth,"locus YHR079C, strain IRE1, hits give low values",0.864
same,normalized growth,"locus YHR082C, strain KSP1, hits give low values",0.905
same,normalized growth,"locus YHR205W, strain SCH9, hits give low values",0.51 (active)
same,normalized growth,"locus YIL147C, strain SLN1, hits give low values",0.994
same,normalized growth,"locus YJL095W, strain BCK1, hits give low values",0.91
same,normalized growth,"locus YJL128C, strain PBS2, hits give low values",0.843
same,normalized growth,"locus YJL157C, strain FAR1, hits give low values",0.888
same,normalized growth,"locus YJR016C, strain ILV3, hits give low values",1
same,normalized growth,"locus YJR066W, strain TOR1 (second series), hits give low values",0.858
same,normalized growth,"locus YJR066W, strain TOR1, hits give low values",1.01
same,normalized growth,"locus YKL048C, strain ELM1, hits give low values",0.867
same,normalized growth,"locus YKL067W, strain YNK1, hits give low values",0.844
same,normalized growth,"locus YKL101W, strain HSL1, hits give low values",0.79
same,normalized growth,"locus YKL193C, strain SDS22, hits give low values",0.987
same,normalized growth,"locus YKL203C, strain TOR2, hits give low values",1.01
same,normalized growth,"locus YLR113W, strain HOG1, hits give low values",0.733 (active)
same,normalized growth,"locus YLR133W, strain CKI1, hits give low values",0.826
same,normalized growth,"locus YLR403W, strain SFP1, hits give low values",0.905
same,normalized growth,"locus YML070W, strain DAK1, hits give low values",0.856
same,normalized growth,"locus YMR001C, strain CDC5, hits give low values",0.992
same,normalized growth,"locus YMR205C, strain PFK2 (second series), hits give low values",0.793
same,normalized growth,"locus YMR277W, strain FCP1, hits give low values",0.989
same,normalized growth,"locus YNL006W, strain LST8, hits give low values",0.994
same,normalized growth,"locus YNL020C, strain ARK1, hits give low values",0.818
same,normalized growth,"locus YNL161W, strain CBK1, hits give low values",0.983
same,normalized growth,"locus YNL183C, strain NPR1, hits give low values",0.815
same,normalized growth,"locus YNL207W, strain RIO2, hits give low values",0.982
same,normalized growth,"locus YNL222W, strain SSU72, hits give low values",0.994
same,normalized growth,"locus YNL307C, strain MCK1 (second series), hits give low values",0.805
same,normalized growth,"locus YOL078W, strain AVO1, hits give low values",0.997
same,normalized growth,"locus YOL136C, strain PFK27, hits give low values",0.772
same,normalized growth,"locus YOR061W, strain CKA2, hits give low values",0.856
same,normalized growth,"locus YOR119C, strain RIO1, hits give low values",1
same,normalized growth,"locus YOR231W, strain MKK1, hits give low values",0.843
same,normalized growth,"locus YOR329C, strain SCD5, hits give low values",0.984
same,normalized growth,"locus YPL031C, strain PHO85, hits give low values",0.952
same,normalized growth,"locus YPL153C, strain RAD53, hits give low values",0.909
same,normalized growth,"locus YPL204W, strain HRR25, hits give low values",0.941
same,normalized growth,"locus YPL209C, strain IPL1, hits give low values",0.994
same,normalized growth,"locus YPL256C, strain CLN2, hits give low values",0.832 (active)
same,normalized growth,"locus YPR025C, strain CCL1, hits give low values",1
same,normalized growth,"locus YPR106W, strain ISR1, hits give low values",0.929
same,normalized growth,"locus YPR111W, strain DBF20, hits give low values",0.925
same,normalized growth,"strain NNK1, hits give low values",0.909
same,normalized growth,"strain TSCII, hits give low values",0.979
